In the library only some 1.6% were active in any assay of this set; here they are far more common.
hERG WT inh = qHTS for Inhibitors of KCHN2 3.1: Wildtype qHTS; U2OS, BacMam KCNH2, thallium flux FluxOr; active compounds read low; activity change, % at 1.84 µM; 340,000 compounds, 0.37% hits; AID 720551, 2013;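 active means maximum activity change below -70%; inconclusive means maximum activity change between -70% and -50%; inactive means maximum activity change above -50%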; further: on the % scale 0 is the no-effect control and ±100 the full control effect
Target sequence (Q12809 whole entry, looked up): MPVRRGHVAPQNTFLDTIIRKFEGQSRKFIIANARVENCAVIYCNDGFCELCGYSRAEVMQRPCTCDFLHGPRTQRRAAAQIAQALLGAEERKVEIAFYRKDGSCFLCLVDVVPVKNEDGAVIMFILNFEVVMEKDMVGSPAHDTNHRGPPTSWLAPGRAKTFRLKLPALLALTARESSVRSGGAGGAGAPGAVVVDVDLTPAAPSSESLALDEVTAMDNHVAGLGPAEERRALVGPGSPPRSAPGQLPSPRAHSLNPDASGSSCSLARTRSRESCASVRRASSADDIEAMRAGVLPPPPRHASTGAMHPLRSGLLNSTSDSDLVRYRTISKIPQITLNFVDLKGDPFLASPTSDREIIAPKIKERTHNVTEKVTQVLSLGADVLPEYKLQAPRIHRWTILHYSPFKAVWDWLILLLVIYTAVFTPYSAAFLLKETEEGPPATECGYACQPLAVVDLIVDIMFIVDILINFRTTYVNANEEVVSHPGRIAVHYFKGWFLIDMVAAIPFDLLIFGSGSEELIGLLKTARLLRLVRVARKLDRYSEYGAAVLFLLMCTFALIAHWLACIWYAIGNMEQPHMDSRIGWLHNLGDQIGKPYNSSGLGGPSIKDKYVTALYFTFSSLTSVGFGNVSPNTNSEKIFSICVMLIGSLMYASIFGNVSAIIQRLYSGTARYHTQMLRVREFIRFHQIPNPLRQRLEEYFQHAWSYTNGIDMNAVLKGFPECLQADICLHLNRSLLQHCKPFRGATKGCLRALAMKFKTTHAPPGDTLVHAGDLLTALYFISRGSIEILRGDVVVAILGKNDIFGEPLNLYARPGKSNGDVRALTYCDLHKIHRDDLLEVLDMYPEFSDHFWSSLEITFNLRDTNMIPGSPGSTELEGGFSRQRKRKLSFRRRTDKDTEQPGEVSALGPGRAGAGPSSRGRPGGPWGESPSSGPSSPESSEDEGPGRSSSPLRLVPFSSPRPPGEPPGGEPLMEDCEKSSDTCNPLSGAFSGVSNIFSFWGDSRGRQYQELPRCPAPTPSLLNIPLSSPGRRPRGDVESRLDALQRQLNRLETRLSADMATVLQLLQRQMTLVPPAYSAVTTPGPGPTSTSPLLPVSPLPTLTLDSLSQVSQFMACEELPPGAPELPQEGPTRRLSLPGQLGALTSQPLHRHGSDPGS
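U2OS cells transduced with wild-type KCNH2 virus are loaded with FluxOr dye for 45 min, and thallium flux is measured in kinetic reads before and after stimulation buffer. Rate constants are normalized to DMSO controls.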
Akt phos inh = HTS Assay for Inhibitors of Akt Phophorylation: Primary Screen. 360,000 compounds, 0.32% hits. Neuro2A IGF-stimulated pAkt S473 HTRF, 20 min; active compounds read low. AID 651550, 2012. activity change, % for hits at 50 µM; in the data active means activity change below about -80%; inconclusive means mostly about -51% to -80%; further: on the % scale 0 is the no-effect control and ±100 the full control effect
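Neuro2A cells in DMEM with 0.5% FBS, overnight at 37 deg C, given compound at single 50 µM final, then IGF (6 nM final) for 20 min at 37 deg C. Lysed; phospho-Akt Ser473 by HTRF after 24 h, 665/615 ratio.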
GRP78 ERSR act = qHTS for Inducers of the Endoplasmic Reticulum Stress Response (ERSR) in Human Glioma: qHTS; U87-MG GRP78 promoter luciferase reporter, 16 h; Potency, µM, inactives show top-dose activation, most hits filed as activators; 420,000 compounds, 0.02% hits; active means well fitted activation curve with a large enough effect; inconclusive means small, poorly fitted or top-dose-only effect; inactive means no such curve, though single readings can be large or run the other way; further: potency means the concentration at half of the fitted maximal effect; series mostly up to about 76 µM; % of control where 0% means no effect; nearly all actives have a fitted effect of over 35% in size
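Stably transfected U87-MG glioma cells carrying a GRP78-based luciferase sensor; 16 h compound incubation. Luminescence end-point read 10 min after Bright-Glo addition at room temperature.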
gsp ag = qHTS for Agonist of gsp, the Etiologic Mutation Responsible for Fibrous Dysplasia/McCune-Albright Syndrome: qHTS. Potency, µM (titrated, usually from 76.9 µM), inactives show at the top dose activation (cAMP increase), most hits filed as activators. gsp mutant cells, cAMP HTRF, 30 min. 340,000 compounds, 0.13% hits; active means well fitted activation curve with a large enough effect; inconclusive means small, poorly fitted or top-dose-only effect, or another doubt; inactive means no such curve, though single readings can be large or run the other way; cell line not stated here;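 further: phosphodiesterase inhibitor Ro 20-1724 added with compounds to block cAMP breakdown; potency means the concentration at half of the fitted maximal effect; nearly all actives have a fitted effect of over 60% in size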
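Cells in DMEM/10% FBS with G418 were pretreated with compounds in DMSO plus […] (300 uM stock) for 30 min at 37C. cAMP was measured by HTRF (cAMP-d2 plus anti-cAMP antibody-K) after 30 min at room temperature.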
gsp antagonist = qHTS for Antagonists of gsp, the Etiologic Mutation Responsible for Fibrous Dysplasia/McCune-Albright Syndrome: qHTS. Potency, µM (series often up to 76.9 µM), for inactives: at the highest dose activity change, negative = inhibition, hits mostly inhibitors. AID 624288, 2012. gsp-mutant cells, cAMP HTRF, 30 min. 340,000 compounds, 0.4% hits; calls by dose curve; cell line not stated here;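 further: intracellular cAMP measured with PDE inhibitor Ro 20-1724 present during compound exposure; potency means the concentration at half of the fitted maximal effect; on the % scale 0 is the no-effect control and ±100 the full control effect; nearly all actives have a fitted effect of over 65% in size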
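HTRF cAMP read-out (cAMP-d2 plus anti-cAMP antibody-K in lysis buffer, 30 min RT). Before lysis, cells are exposed to compounds with […] for 30 min at 37C in DPBS containing Ca/Mg, BSA and Tween 20.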
KCNH2 3.1 block = qHTS for Inhibitors of KCHN2 3.1: Mutant qHTS; activity change, % (tested at about 1.8 µM); 340,000 compounds, 0.95% hits; U2OS KCNH2 3.1, thallium flux FluxOr; active compounds read low; AID 720553, 2013; Potassium voltage-gated channel subfamily H member 2, brain isoform KCNH2 3.1 (human);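 active means maximum activity change below -70%; inconclusive means maximum activity change from -70% to -50%; inactive means maximum activity change above -50%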;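 further: thallium influx rate constant from kinetic fluorescence after stimulation buffer; on the % scale 0 is the no-effect control and ±100 the full control effect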
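Thallium flux read-out: FluxOr dye with Red40 quencher in HBSS/HEPES, 45 min at RT. Rate constants from kinetic reads were normalized to positive and negative DMSO controls. Cells: U2OS virally expressing the 3.1 isoform.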
An asterisk follows results filed as active; i = inactive; ? = inconclusive; / = not tested or not shown; ! = a repeat was not active; [ ] = dose if it differs, or a comment.

SMILES	hERG WT inh	Akt phos inh	GRP78 ERSR act	gsp ag	gsp antagonist	KCNH2 3.1 block
O=C(Nc1ccccc1)N1CCN(c2nc(-c3ccccc3)ns2)CC1	3	i	4%	9%[15.4 µM]	35µM*	-5
CCCCn1c(/C=C/c2ccco2)nc2ccccc21	-1	i	1%	7%	11%	0
CCOc1ccccc1OCCN1CCC(Cc2ccccc2)CC1	5	i	-2%	49%[15.4 µM]	13%	?
Cc1sc2nc(CSc3ccccc3)nc(N3CCC(C(N)=O)CC3)c2c1C	/	i	0%	-62%	?	3
Cc1ccccc1C1(CC(=O)N2CCCCC2C)CC(=O)N(Cc2cccnc2)C1=O (stereo not given)	/	/	-5%	/	/	/
O=C1c2ccccc2C(=O)N1CCOc1ccccc1Br	7	i	2%	3.5µM*	-5%	-2
Cc1cc(C)c(C)c(S(=O)(=O)N2CCN(c3ncnc4ccccc34)CC2)c1C	9	i	0%	0%	35µM*	-7
CC(=O)Nc1ccc(NC(=O)C(C)OC(=O)CCCN=C2NS(=O)(=O)c3ccccc32)cc1 (stereo not given)	-3	i	-5%	-50%	6%	3
COC(=O)CN(c1ccc(C)c(Cl)c1)S(C)(=O)=O	6	-90%*	12%	14%	-37%	7
CCCCCn1c(SCCc2ccccc2)nc2c1c(=O)[nH]c(=O)n2C	8	-112%*	-7%	4%	2%	-11
CC(C)(C)C(=O)Nc1scc(-c2ccc(-c3ccccc3)cc2)c1C(=O)O	-1	i	6%	-79%	35µM*	-6
COc1ccc(NC(=O)CCCn2c(=O)[nH]c3ccccc3c2=O)cc1	0	-110%*	-6%	0%	15%	9
Cc1oc(-c2ccccc2Cl)nc1CS(=O)CC(=O)NC1CC1 (stereo not given)	-261*	/	-5%	-8%	-11%	8
Cc1cccc(CN2CCC(C(=O)Nc3cccc(-c4cscn4)c3)CC2)n1	29	/	-4%	?	-5%	9
Cc1ccc(-c2nnc(SCC(=O)Nc3sc(C)c(C)c3C#N)n2C)cc1	-3	i	-1%	-4%	-8%	-6
Cc1cc(NC(=O)CCC(=O)N(C(C(=O)NC(C)(C)C)c2ccccc2Cl)C(C)(C)C)no1 (stereo not given)	8	i	2%	-12%[15.4 µM]	-1%	-165*
Fc1ccc2[nH]c3c(N4CCN(c5ccccc5)CC4)ncnc3c2c1	2	-90%*	-17%	17%	?	-5
CN(C)CCNc1ccc2nnn3c4ccc(O)cc4c(=O)c1c23	-7	i	2%	?	-3%	1
COc1ccc(-n2nc3c(c2NC(=O)CC(C)C)CS(=O)C3)cc1 (stereo not given)	-12	i	-2%	-5%	1%	-7
O=[N+]([O-])c1ccc(-c2ccc(S(=O)(=O)NCCN3CCCC3)cc2)cc1	6	i	-3%	-1%	-3%	-90*
O=C(O)c1cccc(Nc2nc(-c3cc4ccccc4oc3=O)cs2)c1	-20	i	-4%	5%[15.4 µM]	35µM*	3
Cc1ccc(C(=O)Nc2scc(-c3ccccc3)c2C(=O)O)cc1	-1	i	-7%	-2%[15.4 µM]	-27%	9
CN(C)/C=C/c1oc2ccc(O)cc2c1[N+](=O)[O-]	0	i	2%	21%[15.4 µM]	28µM*	-13
CCCC(=O)Nc1ccc(Nc2ccccc2)cc1	-71*	i	3%	-11%	10%	-5
CCn1cc(CN2CCC(n3nccc3NC(=O)c3ccccc3OC)CC2)cn1	-2	i	-4%	?	-15%	-41
SMILES	hERG WT inh	Akt phos inh	GRP78 ERSR act	gsp ag	gsp antagonist	KCNH2 3.1 block
Cc1cc2c(c(C)c1Cl)C(c1ccc3c(c1)OCO3)CC(c1ccccc1)O2 (stereo not given)	/	/	-5%	/	/	/
COc1ccc(CN2CCCC(n3cc(C(=O)NC4CCCC4)nn3)C2)c2ccccc12 (stereo not given)	/	/	-3%	/	/	/
C/C=C/C=C\C(=O)Nc1cccc(C2=NOC3(C2)C[C@H](C(N)=O)N(C(=O)/C=C/C)C3)c1 (stereo not given in full)	-2	i	0%	/	3%	-177*
NC(=O)c1ccsc1NC(=O)COC(=O)Cc1cccc2ccccc12	2	i	-10%	32%	35µM*	-7
Cn1cc(C(=O)c2ccc(Cl)cc2Cl)cc1C(=O)N/N=C(\N)COc1ccc(Cl)cc1	9	i	-4%	6%[15.4 µM]	?	-73*
Cc1cnc(SCc2ccccn2)nc1C1CCCN(C(=O)c2coc3c2C(=O)CCC3)C1 (stereo not given)	/	/	0%	/	/	/
Cc1ccc(N(CCC#N)C(=O)CSc2nc3ccccc3c(=O)[nH]2)cc1	-8	i	-3%	-7%	50µM*	-12
Cc1ccc(NC(=O)c2sc3nc(N4CCOCC4)c4c(c3c2N)CCCC4)cc1	-3	i	1%	?	/	-6
O=[N+]([O-])c1ccc(NCCNCCOc2nonc2-c2ccccc2)c([N+](=O)[O-])c1	-46	i	-5%	-5%[15.4 µM]	-2%	-93*
CCOc1ccc(CCNC(=O)CCc2nnc3ccc(N4CCOCC4)nn23)cc1OCC	-2	i	-4%	8%	8%	1
O=C(Nc1cccc(N2CCC(NCc3cnn(-c4ccccc4)n3)CC2)c1)c1cccnc1	/	/	-5%	/	/	/
COc1cc(/C=C/C(=O)OCC(=O)NC2CCS(=O)(=O)C2)ccc1O (stereo not given)	0	i	-3%	2%	4%	-12
Oc1ccc(Br)cc1/C=N/n1c(-c2ccccc2)n[nH]c1=S	-4	i	2%	-13%	-23%	2
CO[C@@H]1[C@@H]([C@H](C)[C@@H]2O[C@@]3(CC[C@@](C)([C@H]4CC[C@@](C)([C@H]5O[C@H]([C@H]6O[C@](C)(O)[C@H](C)C[C@@H]6C)C[C@H]5O[C@H]5C[C@@H](OC)[C@H](OC)[C@@H](C)O5)O4)O3)C[C@@H](O)[C@@H]2C)O[C@@](O)(CC(=O)O)[C@H](C)[C@H]1OC	/	/	-6%	/	/	/
Cc1nonc1NC(=O)CSc1nc(C2CCCCC2)nc2ccccc12	-16	i	0%	22%	-33%	3
NC(=O)c1ccsc1NC(=O)COC(=O)Cc1c[nH]c2ccccc12	5	i	-4%	-18%	-13%	1
COc1cc2c(cc1OC)CN(C(=O)[C@@H]1C[C@H](NCc3cn(C)c4ccccc34)CN1C1Cc3ccccc3C1)CC2	/	/	-3%	/	/	/
CCCCCCOC(=O)C(C#N)c1nc2ccccc2nc1N1CCN(C)CC1 (stereo not given)	9	i	-4%	0%	4%	-71*
O=C(NC1CCCCCC1)c1cccs1	-83*	i	0%	14%	6%	-3

Assay outcomes (PubChem BioAssay)
